Pf growth 96h = Primary qHTS for delayed death inhibitors of the malarial parasite plastid, 96 hour incubation | P. falciparum luciferase reporter growth, 96 h | Potency, µM (top dose mostly 28.7 µM), without a hit: at the top dose activity change, negative = inhibition, most hits filed as inhibitors | 320,000 tested, 6.9% active | AID 504834, 2011; also: potency is read from the fitted curve at half-maximal effect; % is scaled to controls: 0 for no effect and ±100 for the full control effect
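Two parasite generations (96 h, 37 C, 5% CO2) of compound exposure in infected erythrocytes (0.05% parasitemia, 2% hematocrit). Luciferase-reporter P. falciparum; decreased luminescence indicates inhibited growth, aimed at apicoplast-acting delayed death.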
Pf growth 48h = Primary qHTS for delayed death inhibitors of the malarial parasite plastid, 48 hour incubation | AID 504832, 2011 | P. falciparum luciferase growth in erythrocytes, 48 h | Potency, µM (series often up to 28.7 µM), for the others: at the top dose activity change, negative = inhibition, hits mostly inhibitors | 310,000 tested, 5.9% active; also: potency is read from the fitted curve at half-maximal effect; % is scaled to controls: 0 for no effect and ±100 for the full control effect
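Parasite viability was followed by luminescence of a genomically integrated firefly luciferase. Cultures held 0.1% parasitemia at 2% hematocrit (final), incubated under 5% CO2 at 37 C.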
Shiga inhibitor = A qHTS for Small Molecule Inhibitors of Shiga Toxin. AID 2315, 2010. inhibition, % at 38.7 µM. 290,000 tested, 9.2% active. Vero cells, Shiga toxin protein synthesis inhibition reporter; in the data active = inhibition mostly above about 28%, no sharp cut-off; inactive = mostly below about 43%; also: 0% is about no effect
CHX counter = Cycloheximide Counterscreen for Small Molecule Inhibitors of Shiga Toxin. cell reporter, cycloheximide protein synthesis inhibition counterscreen. max response, %. 300,000 tested, 12% active. AID 2314, 2010; in the data active = max response mostly above about 13%, no sharp cut-off; inactive = mostly below about 14%; also: read at 38.3 µM for the half of the compounds with a filed dose; 0% is about no effect
LmPK inh = qHTS Assay for Inhibitors of Leishmania Mexicana Pyruvate Kinase (LmPK). Q27686. Potency, µM (titrated, usually from 57.5 µM), without a hit: at the highest dose activity change, negative = inhibition, usual class: inhibitors. purified LmPK, Kinase-Glo ATP luminescence, 1 h. 290,000 tested, 0.37% active. AID 1721, 2009; also: potency is read from the fitted curve at half-maximal effect; % is scaled to controls: 0 for no effect and ±100 for the full control effect
Target sequence (Q27686 whole entry, looked up): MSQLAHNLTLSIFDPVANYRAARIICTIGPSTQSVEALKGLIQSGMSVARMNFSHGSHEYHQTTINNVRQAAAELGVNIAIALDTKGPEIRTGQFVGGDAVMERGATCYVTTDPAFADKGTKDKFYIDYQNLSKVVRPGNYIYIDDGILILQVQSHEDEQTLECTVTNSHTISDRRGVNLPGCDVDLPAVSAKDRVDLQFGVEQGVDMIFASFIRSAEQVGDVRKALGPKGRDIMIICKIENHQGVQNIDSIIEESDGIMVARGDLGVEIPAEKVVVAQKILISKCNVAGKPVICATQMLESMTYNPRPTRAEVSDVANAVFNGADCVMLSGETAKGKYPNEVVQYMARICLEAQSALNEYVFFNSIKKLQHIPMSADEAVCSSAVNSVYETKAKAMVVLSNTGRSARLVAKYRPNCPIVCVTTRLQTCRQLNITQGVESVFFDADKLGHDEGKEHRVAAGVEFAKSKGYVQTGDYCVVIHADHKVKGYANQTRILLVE
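Pyruvate kinase activity monitored as ATP production (luciferase luminescence). Conditions: 0.1 nM enzyme, 0.5 mM PEP, 0.1 mM ADP, 1 h, RT; normalized against uninhibited and no-enzyme wells.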
* hit, by the source's call; ? = inconclusive; · = no result shown; [ ] = another dose, or the depositor's remark. Sampled rows, rich in hits. Any-hit rate of the full collection: about 22%. Unless noted, calls follow the shape of the dose curve; as a rule, active = well fitted inhibition curve with a large enough effect; inconclusive = small, poorly fitted or top-dose-only effect, or another doubt; inactive = no such curve, though single readings can be large or run the other way.

SMILES	Pf growth 96h	Pf growth 48h	Shiga inhibitor	CHX counter	LmPK inh
Cc1ccccc1CN1CCN(C(C)C(=O)NNC(=O)c2ccc(F)cc2)CC1 (centres undefined)	?	-13.6%	·	·	·
C[C@@](Cc1ccccc1)(C(=O)O)N1C(=O)c2ccc(C(=O)O)cc2C1=O	15.9%	20.8%	50.0	13.1	·
CCCC(=O)NCc1cc(-c2nn(C)c(=O)c3ccccc23)ccc1OC	?	-24.4%[5.75 µM]	-13.0	-5.1	-3.4%
O=C(COC(=O)c1cccc(F)c1)Nc1ccc2c(c1)OCCO2	133.5%	113.5%	·	·	·
COc1ccc(N2CCN(C(=O)c3ccc(CNS(=O)(=O)c4cc(C)ccc4C)cc3)CC2)cc1	-1.4%	-3.9%	5.8	3.3	0.3%
O=C(NNc1ccc(C2CCCCC2)cc1)C(O)(c1ccccc1)c1cccs1 (centres undefined)	74.2%	?	37.0	16.0*	2.8%
CC(C)CNC(=O)CC(c1ccccc1)c1ccccc1	12.4%	-3.3%	-2.9	-2.2	1.2%
COc1ccc(NS(=O)(=O)c2ccc3nc(COc4ccc(Cl)c(C)c4)[nH]c3c2)cc1	?	?	-38.4	-4.5	6.5%
CCOc1ccc(NC(=O)c2ccco2)cc1	·	-58.6%	47.2*	29.8*	-29.4%
C=CCOc1nc2sc(C)c(C)c2c(=O)n1-c1ccccc1	8.28µM*	-1.6%	-1.2	-3.4	4.7%
O=C(COC(=O)Cc1c(F)cccc1Cl)NC(=O)c1ccccc1	18.2%	9.8%	-33.9	19.0	-10.5%
COCCCNC(=O)CCCOc1ccccc1	184.4%	·	25.9	31.3*	14.8%
CCc1c(C)nc2ncnn2c1Nc1ccc(C(C)=O)cc1	·	63.3%	108.8*	45.9*	2.9%
Cc1ccnc(N2C(=O)OC(C)(C)C2(C)O)c1 (centres undefined)	8.28µM*	13.7%	-1.0	-1.3	-2.3%
CCc1ccccc1OCC(=O)Nc1cc(S(=O)(=O)N2CCOCC2)ccc1N1CCCCC1	1.04µM*	2.94µM*	·	·	·
N#C/C(=C\c1cccc(Oc2ccccc2)c1)C(=O)N1CCOCC1	31.5%	-5.1%	18.2	9.2	4.7%
C/C(=N/NC(=O)c1ccc(Cn2cccn2)o1)c1cccc(NC(=O)c2ccncc2)c1	0.0%	-25.4%	10.6	18.7*	-2.0%
O=C(N/N=C/c1ccc(Br)cc1)c1cc[n+]([O-])cc1	-2.6%	3.6%	-3.1	-0.3	-0.2%
Cc1cc(C)nc(SCC(CSc2nc(C)cc(C)n2)C(=O)O)n1	51.3%	5.6%	18.2	-2.5	-2.6%
CC1=Nc2cc(C(=O)NCCCOC(C)C)ccc2Sc2ccc(C)cc21	44.9%	7.38µM*	-10.0	-8.7	0.1%
CCOC(=O)c1ccccc1NC(=O)CN(c1ccc(OCC)cc1)S(C)(=O)=O	23.5%	11.5%	-14.5	-1.3	-10.0%
COC(=O)c1sccc1NC(=O)c1ccc(C(C)C)cc1	10.4µM*	13.7%	7.7	3.2	-5.5%
COc1ccc(N(CC(=O)Nc2ccccc2OC)S(=O)(=O)c2ccc(NC(C)=O)cc2)cc1	?	?	-3.5	0.6	-3.9%
O=C(NCCc1cccc(F)c1)C1CCC(=O)N(CCCc2ccccc2)C1 (centres undefined)	78.4%	54.2%	2.1	7.1	4.6%
CCCOc1ccc(C2NC(=S)NC(C)=C2C(=O)c2ccccc2)cc1OC (centres undefined)	?	?	-11.6	-2.3	1.5%
SMILES	Pf growth 96h	Pf growth 48h	Shiga inhibitor	CHX counter	LmPK inh
COc1ccc(NS(=O)(=O)c2cc(NC(=O)c3ccc(C)s3)ccc2N2CCOCC2)cc1	13.1µM*	?	1.9	5.3	3.4%
CCN(Cc1ccc2c(c1)OCCO2)C(=O)CSc1nc(C)nc2sc(C)c(C)c12	-23.7%	?	·	·	·
Nc1c(S(=O)(=O)c2cccc(Cl)c2)c2nc3ccccc3nc2n1/N=C/c1ccc(O)c(O)c1	-15.6%	7.38µM*	-9.2	-1.7	3.8%
COc1ccc(CCC(=O)Nc2nc(-c3ccncc3)cs2)cc1	?	?	-7.2	13.0	-6.4%
COc1ccccc1N1CCN(C(=O)C2CCCN(S(=O)(=O)c3ccc4c(c3)oc(=O)n4C)C2)CC1 (centres undefined)	52.7%	11.7µM*	-6.0	9.3	2.0%
Cc1ccc(SCC(Cc2ccccc2)N2CCN(CCc3ccccc3)CCC2=O)cc1 (centres undefined)	·	·	-10.4	-1.8	·
COc1cc(C(=O)NCc2ccc3c(c2)OCO3)c([N+](=O)[O-])cc1OC	?	3.3%	-10.4	-1.9	0.0%
CCCCCCCC/C=C/CCCCCCCC(=O)NCCOP(=O)(O)O	·	·	-1.1	-4.8	·
CSc1nnc2c(n1)c(C)nn2-c1ccc(C)cc1	-16.9%	36.6%	23.0	19.6*	1.0%
O=C(Nc1cccc(NC(=O)c2cccnc2)c1)c1ccccc1	19.0%	19.1%	17.8	-1.6	-7.8%
COc1ccc(CC(=O)NCC2COc3ccccc3O2)cc1 (centres undefined)	?	6.5%	16.6	8.5	1.4%
CCN(CCNC(=O)c1ccc(C#N)cc1)c1cccc(C)c1	?	?	-7.6	-1.4	-4.3%
CCOC(=O)CCn1c(=S)n(CCC(=O)OCC)c2ccccc21	42.5%	3.7µM*	-12.0	-3.1	0.6%
O=C(CCn1cccn1)Nc1ccc2c(c1)OCCO2	2.6%	97.8%	91.9*	56.8*	-8.3%
NS(=O)(=O)c1ccc(N/N=C/C=C/c2ccccc2[N+](=O)[O-])cc1	59.1%	59.5%	79.9*	36.7*	10.9%
Cc1cc(Nc2nnnn2-c2ccccc2)n(-c2ccccc2)n1	9.28µM*	32.2%	-16.7	-2.3	0.0%
O=C(c1ccc(Cl)cc1)[C@@H]1[C@@H]2C(=O)N(c3cccc4ccccc34)C(=O)[C@@H]2C2c3ccccc3C=NN21 (some centres undefined)	-7.3%	5.8%	-7.4	-2.3	0.1%
COc1ccc(C(CNC(=O)c2ccc(C)c(S(=O)(=O)N3CCCCC3)c2)N(C)C)cc1OC (centres undefined)	-1.7%	-22.4%	3.5	-1.1	3.9%
COc1ccccc1Nc1ccc(NC(=O)c2cccc([N+](=O)[O-])c2C)cc1	-16.6%	?	55.2*	30.1*	3.4%
Cc1ccc(CNC(=O)N[C@@H](Cc2ccccc2)C(=O)O)cc1	-25.6%	3.5%	1.9	-3.5	1.6%
COc1ccc(CCNC(=O)C2CC(c3ccc([N+](=O)[O-])cc3)=NO2)cc1 (centres undefined)	7.2%	7.4%	43.4*	33.4*	-2.2%
CCc1ccc(NC(=O)[C@H](Cc2c[nH]c3ccccc23)NC(=O)[C@@H]2Cc3ccccc3CN2)cc1	?	?	28.3*	16.4	-10.9%
O=C(Nc1ccc(N2CCOCC2)nc1)c1ccc(Cl)cc1	15.2%	9.3%	48.8*	15.8*	-0.6%

High-throughput results (PubChem BioAssay)
